According to PubChem BioAssay (NCI):
Several values for one entry are separate records, joined by “and”; a condition that tells them apart may be missing. Equal entries are not always repeated. The panel holds about 79,000 compounds, 15% with a hit somewhere; the sample as a whole holds those more often. More than one record can exist for a structure, and the calls need not agree. Activity calls are given as the source filed them. Rule as the data show it: active = growth inhibition above about 70%; inactive = the rest.

Key:
[1] = NCI Yeast Anticancer Drug Screen. Data for the wt1 strain (AID 149);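 also: 0% = growth of vehicle-treated wt1 cultures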; settings: S. cerevisiae wt1 strain (SPY 50644) growth inhibition, stronger effect = higher value
Outline: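 Measured: growth of wt1 yeast under compound versus vehicle treatment, reported as inhibition.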

[2] = NCI Yeast Anticancer Drug Screen. Data for the rad50 strain (AID 155);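 also: 0% = growth of vehicle-only cultures of the same strain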; settings: S. cerevisiae rad50 strain growth inhibition, stronger effect = higher value
Outline: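 Growth of the mutant yeast was measured after compound exposure and referenced to vehicle-treated cultures.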

[3] = NCI Yeast Anticancer Drug Screen. Data for the mec2-1 strain (AID 157); settings: S. cerevisiae mec2-1 strain, stronger effect = higher value
Outline: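 Growth inhibition is read against vehicle-treated controls after compound exposure of the mec2-1 yeast strain, which is defective in DNA damage repair or cell cycle control.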

[4] = NCI Yeast Anticancer Drug Screen. Data for the rad14 strain (AID 159);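 also: 0% = growth of vehicle-treated control cultures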; settings: S. cerevisiae rad14 strain growth inhibition, stronger effect = higher value
Outline: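 Here, inhibition of yeast growth was measured after compound exposure, using a strain with a genetic defect in DNA damage repair and vehicle-treated cultures as the reference.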

[5] = NCI Yeast Anticancer Drug Screen. Data for the sgs1 mgt1 strain (AID 161);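 also: 0% = growth of cultures given vehicle only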; settings: S. cerevisiae sgs1 mgt1 strain, stronger effect = higher value
Outline: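 This yeast growth screen uses a strain with defined DNA-repair lesions; compound-treated growth is compared with vehicle-treated growth.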

[6] = NCI Yeast Anticancer Drug Screen. Data for the CLN2oe strain (AID 163);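 also: 0% = growth of vehicle-only control cultures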; settings: S. cerevisiae CLN2oe strain, stronger effect = higher value
Outline: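 Compound-treated yeast; growth vs vehicle ctrl = % inhibition. Genetically altered strain (cell-cycle control).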

[7] = NCI Yeast Anticancer Drug Screen. Data for the cln2 rad14 strain (AID 165);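 also: 0% = growth equal to vehicle treated cultures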; settings: S. cerevisiae cln2 rad14 strain, stronger effect = higher value
Outline: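 Growth inhibition, relative to vehicle-treated controls, is the read-out. The test organism is a yeast strain with defined genetic alterations, cln2 rad14.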

[8] = NCI Yeast Anticancer Drug Screen. Data for the bub3 strain (AID 167); settings: S. cerevisiae bub3 mutant strain, stronger effect = higher value
Outline: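 Whole-cell yeast assay. The mutant strain was incubated with compounds, and growth inhibition was determined by comparison with vehicle-treated cells.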

[9] = NCI Yeast Anticancer Drug Screen. Data for the wt2 strain (AID 169);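 also: 0% = growth of vehicle-treated yeast cultures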; settings: S. cerevisiae wt2 strain growth inhibition, stronger effect = higher value
Outline: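 Compound exposure of yeast; growth compared with vehicle controls; inhibition reported.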

[10] = NCI Yeast Anticancer Drug Screen. Data for the mlh1 strain (AID 171);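 also: 0% = growth of vehicle-treated control cultures of the same strain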; settings: S. cerevisiae mlh1 strain growth inhibition, stronger effect = higher value
Outline: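 Compounds are applied to a genetically altered yeast strain, and its growth is compared with that of vehicle-treated cultures to give percent inhibition.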

[11] = NCI Yeast Anticancer Drug Screen. Data for the sgs1 strain (AID 173);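 also: 0% = growth of vehicle-only control cultures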; settings: S. cerevisiae sgs1 mutant, stronger effect = higher value
Outline: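 Compounds applied to genetically altered yeast; growth compared with vehicle-treated cultures to give % inhibition.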

[12] = NCI Yeast Anticancer Drug Screen. Data for the mlh1 rad18 strain (AID 175); settings: S. cerevisiae mlh1 rad18 strain growth inhibition, stronger effect = higher value
Outline: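 Cells of a genetically altered yeast strain, deficient in DNA damage repair, were treated with compound. Their growth was then compared with that of vehicle-treated cultures to give inhibition.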

[13] = NCI Yeast Anticancer Drug Screen. Data for the rad18 strain (AID 177); settings: S. cerevisiae rad18 mutant growth inhibition, stronger effect = higher value
Outline: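 Compounds are applied to a repair-deficient yeast strain, and growth is compared with that of vehicle-treated cultures to give percent inhibition.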

[14] = NCI Yeast Anticancer Drug Screen. Data for the rad50EPP+ strain (AID 151);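 also: 0% = growth of vehicle-treated control cultures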; settings: S. cerevisiae rad50 mutant strain, stronger effect = higher value
Outline: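 rad50EPP+ yeast treated with test compounds. Readout: growth vs vehicle control.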

[15] = at 5.0 µM (retest, dose inferred, filed as 0.5)
[16] = at 50.0 µM (retest, dose inferred, filed as 5.0)

Measured: growth inhibition

Cc1cc(NC(=S)SCc2ccc(Cl)cc2)ccc1Cl
active: [1]; at 33.0 µM 98% | [1]; at 100.0 µM 98% | [2]; at 33.0 µM 97% | [2]; [16] 96% | [2]; at 50.0 µM 90.5% | [2]; at 100.0 µM 95% | [3]; at 33.0 µM 98% | [3]; [16] 97% | [3]; at 50.0 µM 92.5% | [3]; at 100.0 µM 98% | [4]; at 33.0 µM 99% | [4]; at 100.0 µM 98% | [5]; [16] 98% | [5]; at 50.0 µM 91.8% | [6]; at 33.0 µM 98% | [6]; at 100.0 µM 98% | [7]; [16] 95% | [7]; at 50.0 µM 90.5% | [8]; at 33.0 µM 99% | [8]; [16] 98% | [8]; at 50.0 µM 91.6% | [8]; at 100.0 µM 98% | [9]; at 33.0 µM 98% | [9]; at 100.0 µM 99% | [10]; at 33.0 µM 98% | [10]; at 100.0 µM 98% | [11]; at 33.0 µM 98% | [11]; at 100.0 µM 98% | [12]; [16] 96% | [12]; at 50.0 µM 90.6% | [13]; at 33.0 µM 98% | [13]; at 100.0 µM 96%
inactive: [1]; at 1.2 µM 11% | [1]; at 3.7 µM 24% | [1]; at 11.0 µM 63% | [2]; at 1.2 µM 12% | [2]; at 3.7 µM 10% | [2]; [15] 24% | [2]; at 11.0 µM 44% | [3]; at 1.2 µM -3% | [3]; at 3.7 µM 6% | [3]; [15] 0% | [3]; at 11.0 µM 29% | [4]; at 1.2 µM -4% | [4]; at 3.7 µM 22% | [4]; at 11.0 µM 46% | [5]; [15] 43% | [6]; at 1.2 µM -3% | [6]; at 3.7 µM 15% | [6]; at 11.0 µM 44% | [7]; [15] 29% | [8]; at 1.2 µM -4% | [8]; at 3.7 µM -8% | [8]; [15] 48% | [8]; at 11.0 µM 49% | [9]; at 1.2 µM -5% | [9]; at 3.7 µM 20% | [9]; at 11.0 µM 56% | [10]; at 1.2 µM -17% | [10]; at 3.7 µM -8% | [10]; at 11.0 µM 27% | [11]; at 1.2 µM -9% | [11]; at 3.7 µM -22% | [11]; at 11.0 µM 38% | [12]; [15] 11% | [13]; at 1.2 µM 13% | [13]; at 3.7 µM 35% | [13]; at 11.0 µM 69%

CN(C)c1ccc(C(c2ccc(Cl)cc2)c2ccc(N(C)C)cc2)cc1
active: [1]; at 33.0 µM 73% | [1]; at 100.0 µM 86% | [2]; at 3.7 µM 97% | [2]; [15] 91% and 98% | [2]; at 11.0 µM 96% | [2]; at 33.0 µM 89% | [2]; [16] 94% and 99% | [2]; at 50.0 µM 95.7% and 94.5% | [2]; at 100.0 µM 79% | [3]; at 3.7 µM 98% | [3]; [15] 90% and 99% | [3]; at 11.0 µM 97% | [3]; at 33.0 µM 93% | [3]; [16] 93% and 100% | [3]; at 50.0 µM 95% and 94.3% | [3]; at 100.0 µM 86% | [4]; at 1.2 µM 82% | [4]; at 3.7 µM 98% | [4]; at 11.0 µM 98% | [4]; at 33.0 µM 94% | [4]; at 100.0 µM 84% | [5]; [15] 98% | [5]; [16] 94% and 99% | [5]; at 50.0 µM 94.1% and 95.3% | [6]; at 33.0 µM 87% | [6]; at 100.0 µM 78% | [7]; [16] 74% and 99% | [7]; at 50.0 µM 77.9% and 89.7% | [9]; at 33.0 µM 86% | [9]; at 100.0 µM 85% | [10]; at 3.7 µM 87% | [10]; at 11.0 µM 73% | [10]; at 33.0 µM 92% | [10]; at 100.0 µM 86% | [11]; at 3.7 µM 91% | [11]; at 11.0 µM 83% | [11]; at 33.0 µM 93% | [11]; at 100.0 µM 85% | [12]; [15] 96% and 98% | [12]; [16] 90% and 99% | [12]; at 50.0 µM 93.4% and 92.8% | [13]; at 1.2 µM 94% | [13]; at 3.7 µM 98% | [13]; at 11.0 µM 97% | [13]; at 33.0 µM 90% | [13]; at 100.0 µM 83%
-52% (inactive) and 97% (active): [7]; [15]
inactive: [1]; at 1.2 µM 0% | [1]; at 3.7 µM 53% | [1]; at 11.0 µM 28% | [14]; at 1.2 µM 3% | [14]; at 3.7 µM 10% | [14]; at 11.0 µM 6% | [14]; at 33.0 µM -2% | [14]; at 100.0 µM 14% | [2]; at 1.2 µM 64% | [3]; at 1.2 µM 31% | [6]; at 1.2 µM -14% | [6]; at 3.7 µM 26% | [6]; at 11.0 µM 26% | [9]; at 1.2 µM -2% | [9]; at 3.7 µM 13% | [9]; at 11.0 µM 17% | [10]; at 1.2 µM 9% | [11]; at 1.2 µM 24%
